A selection: hits, their analogues and other compounds. The true share with any hit is near 19%.
HT1080-NT tox: kills 2HG-producing HT-1080-NT fibrosarcoma cells; HT-1080-NT fibrosarcoma viability, CellTiter-Glo ATP luminescence, 48 h; Potency, µM (top dose mostly 46.1 µM), without a hit: top-dose activity, negative = less viability, actives largely listed as cytotoxic; 360,000 compounds, 1.6% hits;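 also: NT is the 2HG producing partner of a matched IDH1 knockdown line; 0% = DMSO-treated cells and -100% = media-only wells without cells; nearly all actives have a fitted effect of over 55% in size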
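A 48-hour cytotoxicity screen used HT-1080-NT cells plated 2 hours before compound delivery. ATP-based CellTiter-Glo luminescence measured viability, normalized to DMSO and no-cell controls.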
TDP1 cell CPT: growth inhibition of DT40 Tdp1-/-;hTDP1 cells with camptothecin (screen for TDP1 inhibitors). chicken DT40 Tdp1-/-;hTDP1 cells + 20 nM CPT, ATP luminescence, 48 h. Potency, µM (top dose mostly 46.2 µM), without a hit: at the top dose activity change, negative = growth inhibition, most hits filed as inhibitors. 420,000 compounds, 12% hits. AID 686979; also: nearly all actives have a fitted effect of over 55% in size
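Cell growth measured by CellTiter-Glo luminescence after a minimum 48 h, 37 C compound exposure with 20 nM CPT in Tdp1-knockout DT40 cells stably expressing hTDP1, seeded 400/well; qHTS titration format.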
KB-V1 cytotox: kills drug-selected multidrug resistant KB-V1 cells | KB-V1 MDR cells viability, CellTiter-Glo, 72 h | 400,000 compounds, 3.4% hits | AID 1347076 | Potency, µM (highest dose often 46.1 µM), most hits filed as cytotoxic; also: nearly all actives have a fitted effect of over 60% in size
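In this primary screen, KB-V1 cells overexpressing P-gp are incubated with library compounds (lowest to highest concentration) for 72 h at 37 degrees C before a luminescent ATP viability read.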
KB-3-1 tox: KB-3-1 parental cell cytotoxicity. AID 1347075. 400,000 compounds, 1.4% hits. Potency, µM (highest dose often 46.1 µM), usual class: cytotoxic. KB-3-1 viability, CellTiter-Glo ATP luminescence, 72 h; also: nearly all actives have a fitted effect of over 60% in size
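Here the drug-naive KB-3-1 line serves as comparator for MDR sub-line selectivity; cells received compound titrations, 72 h at 37 °C, then CellTiter-Glo readout.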
DT40 TDP1 no CPT: qHTS for Inhibitors of human tyrosyl-DNA phosphodiesterase 1 (TDP1): qHTS in cells in absence of CPT; DT40 Tdp1-/- hTDP1 cells, no CPT, ATP luminescence, 48 h; Potency, µM (highest dose often 46.2 µM), without a hit: top-dose activity change, negative = growth inhibition, usual class: inhibitors; 420,000 compounds, 15% hits; also: nearly all actives have a fitted effect of over 55% in size
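Growth of hTDP1-complemented DT40 Tdp1-knockout cells is measured by ATP luminescence after at least 48 hr compound exposure at 37 °C, with DMSO substituting for the 20 nM CPT used in the parallel screen.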
HT1080 IDH1KD tx: HT-1080 IDH1 knockdown cell toxicity (counter line); HT-1080 IDH1 knockdown viability, ATP luminescence, 48 h; Potency, µM (doses to about 46.1 µM), without a hit: at the top dose activity, negative = toxicity, hits mostly cytotoxic; 360,000 compounds, 2% hits; AID 686971;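 also: 0% = DMSO wells and -100% = cell-free medium wells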
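Assay cells: HT-1080 with IDH1 knockdown, 750 per well, RPMI/5% FBS. Exposure: 48 h at 37 °C following 2 h pre-incubation. Read: CellTiter-Glo luminescence; fitted concentration-response, curve class assigned.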
Starred values were filed as active, the others as inactive; i = inactive; ? = inconclusive; . = no result shown. Calls follow the shape of the dose curve; as a rule, active = well fitted curve in the direction sought with a large enough effect; inconclusive = small, poorly fitted or top-dose-only effect, or another doubt; inactive = no such curve, though single readings can be large; an effect the other way counts as inactive or inconclusive. Unless noted, % is scaled to controls: 0 for no effect and ±100 for the full control effect; potency is read from the fitted curve at half-maximal effect.

SMILES	HT1080-NT tox	TDP1 cell CPT	KB-V1 cytotox	KB-3-1 tox	DT40 TDP1 no CPT	HT1080 IDH1KD tx
Cc1c(C(=O)Nc2cc(F)cc(F)c2)cnn1-c1ccccc1	-0.1%	13µM*	i	i	11.6µM*	0.1%
Cc1cc(NC(=O)Nc2cccc(Cl)c2)n(-c2ccccc2)n1	3.0%	-3.4%	i	i	?	1.6%
Cc1ccccc1C(=O)NCCN1CCC(n2c(=O)[nH]c3ccccc32)CC1	11.2%	?	i	i	-22.6%	4.5%
Cc1ccc(NC(=O)Cc2ccc(-n3c(C)nc4cccnc43)cc2)c(Cl)c1	.	5.17µM*	5.8µM*	18.4µM*	4.11µM*	.
COc1ccc(-c2ccccc2)c2oc(-c3ccco3)cc(=O)c12	19.5%	-17.1%	i	i	?	13.7%
COCC(=O)N1CCC[C@@]2(CCN(Cc3ccc(C#N)cc3)C2)C1	.	0.0%	.	.	-1.7%	.
CCCCCn1c(=N)n(CC(O)COc2cccc(C)c2)c2ccccc21 (configuration not stated)	.	2.91µM*	?	i	2.06µM*	.
Cc1ccc(CCNC(=O)c2nnn(-c3cc(C)cc(C)c3)c2N)cc1	-9.9%	-27.0%	i	i	?	-1.4%
Cc1cc(C(=O)N(Cc2nnc(-c3ccc(Cl)cc3)o2)C(C)C)c2ccccc2n1	11.7%	?	i	i	14.6µM*	0.9%
CC1CCN(Cc2c(C(=O)N/N=C/c3ccc(C(C)(C)C)cc3)nnn2-c2nonc2N)CC1	?	13µM*	?	i	13µM*	-13.9%
CCCc1nn2c(=O)cc(COc3ccc(NC(=O)c4ccco4)cc3)nc2s1	6.7%	-18.5%	i	i	21.1%	13.5%
COc1ccc(-c2c(C)nc3c(-c4ccsc4)cnn3c2N)cc1	-1.1%	?	?	i	?	0.0%
CCn1c(SCC(=O)Nc2ccc(N3CCOCC3)cc2)nnc1-c1ccncc1	0.2%	-2.5%	i	i	-14.9%	-0.5%
Cc1ccc(S(=O)(=O)n2cc(-c3ccccc3)c3ccccc32)cc1	?	3.66µM*	1.3µM*	2.31µM*	2.31µM*	?
COc1ccccc1NC(=O)C(=O)NCC1COc2ccccc2O1 (configuration not stated)	6.1%	-7.1%	?	i	0.562µM*	-8.6%
CC1(CCc2ccccc2)NC(=O)N(CC(=O)Nc2c(F)cccc2F)C1=O (configuration not stated)	-0.5%	-3.6%	?	?	21.0%	1.3%
COc1ccc(-c2ccc3c(N)c(C(=O)Nc4cc(F)ccc4C)sc3n2)cc1	.	?	?	i	14.6µM*	.
CCOc1ccc(NCc2nnc(SCc3ccc(Cl)cc3)n2-c2ccccc2)cc1	-9.4%	?	4.61µM*	?	29.1µM*	-19.5%
CCOC(=O)c1c(N)sc(C(=O)Nc2ccccc2)c1C	-7.1%	?	i	?	18.4µM*	-8.6%
CCNC(=O)C[C@@H]1C=C[C@@H](NS(=O)(=O)c2ccc(F)cc2)[C@@H](CO)O1	17.1%	12.2%	i	i	12.5%	16.8%
COc1cc(C(=O)N2CCN(CCc3ccccn3)CC2)cc(OC)c1OC	.	3.4%	i	i	-17.9%	.
COc1ccc2cc(CN(Cc3cccnc3)S(=O)(=O)c3ccccc3)c(=O)[nH]c2c1	-7.2%	?	16.4µM*	?	?	-2.4%
COc1ccc(C(NC(=O)C2CCN(CCCOc3ccccc3)CC2)c2ccccn2)cc1 (configuration not stated)	3.5%	-25.1%	i	i	-17.0%	-0.9%
Cc1ccc(Cn2ccsc2=NC(=O)CCl)cc1	1.03µM*	11.6µM*	?	20.6µM*	5.8µM*	11.6µM*
COc1cccc(NC(=O)C2CCN(c3nc4ccccc4nc3C(F)(F)F)CC2)c1	.	23.1µM*	i	i	14.6µM*	.
SMILES	HT1080-NT tox	TDP1 cell CPT	KB-V1 cytotox	KB-3-1 tox	DT40 TDP1 no CPT	HT1080 IDH1KD tx
CCOc1ccc2[nH]c(C(=O)N/N=C/c3ccccc3OC)cc2c1	?	5.8µM*	?	?	7.31µM*	?
CCCOc1ccc(N2CC(C(=O)Nc3cccc(Cl)c3Cl)CC2=O)cc1 (configuration not stated)	.	?	.	.	-17.2%	.
Cc1ccccc1NC(=O)c1sc2nc3c(c(-c4ccco4)c2c1N)CCCC3	-13.6%	16.4µM*	i	i	?	-2.7%
CCOC(=O)c1c(-c2cc(OC)c(OC)c(OC)c2)csc1NC(=O)c1ccccc1	5.8%	?	?	?	18.4µM*	6.5%
COc1ccc(C(=O)N2CCC3(CCN(Cc4nccs4)CC3)CC2)cc1	.	-0.2%	.	.	-22.3%	.
COc1ccc(CNC(=O)C[C@H]2C[C@H](C(=O)N3CCOCC3)[C@@]3(CCC4CCCC4)c4[nH]c5cc(-c6ccco6)ccc5c4CCN3C2=O)cc1OC	?	18.4µM*	i	?	?	?
Cn1c(=O)c2c(ncn2CC(=O)Nc2ccc3c(c2)OCO3)n(C)c1=O	0.9%	-13.1%	i	i	-6.5%	1.0%
COc1cc2c(cc1OC)C1=C(C#N)CCC(=NC(=O)c3ccco3)N1CC2	-13.4%	9.1%	?	?	-12.4%	-14.6%
CC(C)c1ccc(NC(=O)c2cc(-c3cc(F)ccc3OCC3CCCO3)n[nH]2)cc1 (configuration not stated)	-0.3%	?	i	i	?	2.6%
CCC(C)[C@H]1CNCCN1CCc1cccc2ccccc12 (some centres not stated)	-27.8%	16.4µM*	i	?	?	-0.3%
CC(C)N(C(=O)[C@H]1C[C@H](CC(=O)NCc2cccc(C(F)(F)F)c2)C(=O)N2CCc3c([nH]c4cc(-c5ccco5)ccc34)[C@]12C)C(C)C	-26.6%	?	?	?	?	?
CC(C)(C)NC(=O)NCC1CCCC1NC(=O)NC(C)(C)C (configuration not stated)	0.3%	4.7%	25.9µM*	i	-24.4%	1.1%
COc1cccc(C(=O)Nc2cccc(NC(=O)c3ccccc3Cl)c2)c1	-10.7%	?	i	i	?	-13.8%
Cc1ccc(NC(=S)NN(C)c2cc(C)nc(C)n2)cc1	8.7%	5.7%	18.4µM*	i	-1.9%	8.3%
COc1ccc(-c2ccc3c(c2)S(=O)(=O)c2cccc(C(=O)N4CCN(c5ccccn5)CC4)c2C3=O)cc1OC	-0.2%	18.4µM*	?	i	14.6µM*	2.3%

Source: PubChem BioAssay (National Center for Advancing Translational Sciences (NCATS))
